Compound activity deposited in PubChem by Broad Institute.
aSyn UTR act = Activators working through SNCA 5'UTR binding (MLPCN) | alpha-synuclein 5'UTR reporter, activators screen | activity score, % (tested at 7.5 µM), hits read low | 300,000 tested, 7.1% active; in the data active = activity score below about -60%
Active calls of the source: *. The list is a sample of the results.

SMILES	aSyn UTR act
Cc1ccc(NC(=O)c2ccc(OC(=O)CCN3C(=O)c4ccccc4C3=O)cc2)cc1	-146*
COc1ccc(COc2ccc3c(C)cc(=O)oc3c2)cc1	-131*
COc1ccc(C(=O)C[n+]2ccc3ccccc3c2C)cc1	-144*
N#Cc1ccccc1NC(=O)COC(=O)c1ccc2c(c1)OCCO2	-130*
Cc1ccc(NC2=CC(=O)C(=O)c3ccccc32)cc1	103
Nc1ccccc1-c1nnc(-c2ccccc2N)n1N	-113*
CC(C)NC(=O)c1ccc2c3n(nc2c1)-c1ccccc1CO3	52
COc1ccc2c(c1)sc(N)[n+]2Cc1cc(C)cc2cccnc12	114
Cc1csc(NC(=O)Cc2ccc(Cl)cc2)n1	-81*
COc1cc2ccccc2cc1C(=O)Nc1nccs1	-256*
COc1cccc(CN=C2Nc3ccccc3CS2)c1	-142*
COc1ccc(/C(N)=N/OC(=O)/C=C/c2ccccc2)cc1	-88*
CCN(CC)C(=S)SSC(=S)N(CC)CC	97
COc1ccc(N2CCN(c3ncccn3)CC2)cc1	-130*
C/C(=N\Nc1nc2ccccc2[nH]1)c1ccc2c(c1)OCO2	-124*
CN(c1ccc(C(=O)Nc2ccc3c(c2)OCO3)cc1)S(C)(=O)=O	-103*
CCCC(=O)NC(c1ccc(Cl)cc1Cl)c1ccc2cccnc2c1O (stereo not drawn)	64
CCOC(=O)c1cn2nc(Oc3ccccc3)ccc2n1	-149*
O=C(O)c1ccc(N/N=C/c2cc3ccccc3nc2Cl)cc1	-143*
COc1cccc(NC(=O)Nc2ccc3c(c2)OCO3)c1	-111*
O=C(Nc1cccc2nsnc12)c1ccc(-c2ccc(Br)cc2)o1	-157*
COc1cc(/C=N/NC(=O)c2nnn(-c3nonc3N)c2C(C)C)ccc1OCc1ccc(F)cc1	-143*
CCOC(=O)c1cc(-c2ccc(/C=C3/C(=O)N(c4ccc(C(=O)O)cc4)N=C3C)o2)ccc1Cl	-76*
O=c1c2ccccc2sc2ccc(Cl)cc12	-106*
CC(C)OC(=O)c1cccc(NC(=O)c2ccccc2)c1	-132*
SMILES	aSyn UTR act
CC(C)c1ccc(N2C=Nc3ccc(C(C)C)cc3C2)cc1	-63*
CCn1nnc2cc(C(=O)NCCc3ccccc3F)ccc21	63
CC(=O)CCC(=O)NCCc1ccccc1F	-63*
Cc1cccc(N2CCN(C(=O)NC3CCCCC3)CC2)c1C	-95*
CSCCNC(=O)c1ccc2nc(C3CCCCC3)oc2c1	-67*
CS(=O)(=O)Nc1ccccc1C(=O)N1CCN(c2ccccc2)CC1	-73*
Cc1cc(N2CCN(c3ccc([N+](=O)[O-])c4cccnc34)CC2)c2ccccc2n1	84
CCOc1ccc(NC(=O)CCc2c(C)nn(-c3ccc(N4CCCCC4)nn3)c2C)cc1	-81*
N/C(=N\OC(=O)Nc1ccccc1)c1ncc(C(F)(F)F)cc1Cl	-115*
S=c1nc(NCCc2ccccc2Cl)c2ccccc2[nH]1	-114*
COc1ccc(/C=C/C(=O)c2cc(Cl)ccc2O)c(OC)c1	-80*
CCOc1ccc2nc(NC(=O)c3cnccn3)sc2c1	-127*
CCCCNC(=S)N/N=C/c1cccc(OCC)c1O	-73*
Nc1ccc(-c2nnc(-c3ccc(N)cc3)o2)cc1	-106*
CCCCCC(=O)N/N=C(\C)c1ccc(N2CCCCC2)cc1	-65*
C/C(N)=C(/C#N)C(=O)CSc1nc2cc(Cl)ccc2s1	-116*
CCOC(=O)C(NC(=O)CCl)(Nc1sc(C)c(CC)c1C#N)C(F)(F)F (stereo not drawn)	-75*
CC(C)COc1ccc(-c2nnc(-c3ccco3)o2)cc1	86
CC(C)(C)C(=O)N1CCN(c2ccc([N+](=O)[O-])cc2Cl)CC1	-64*
COc1ccc(-c2ncc(CN3CCN(CCC(C)C)C(CCO)C3)cn2)cc1 (stereo not drawn)	-111*
Cc1ccccc1NC1=C/C(=N\S(=O)(=O)c2ccc(C(=O)O)cc2)c2ccccc2C1=O	-69*
COc1ccccc1C(O)Cc1nc2ccccc2n1C (stereo not drawn)	-87*
CCOC(=O)C1CCN(C(=O)c2cc3cc4cc(OC)ccc4nc3o2)CC1	-71*
C=CCN(C(=O)C1CSC2(C)CCC(=O)N12)c1nc(-c2ccccc2)cs1 (stereo not drawn)	-68*
O=C1/C(=C/c2ccccc2)Oc2cc(OC(=O)N3CCOCC3)ccc21	-110*
SMILES	aSyn UTR act
COc1ccc2[nH]c(-c3ccccc3)cc2c1	-139*
O=C(NC1CCCCCC1)C(=S)NCc1ccccc1	-86*
CC(C)c1cc(C(=O)Nc2cc(Cl)ccc2O)no1	-290*
CCOC(=O)c1c(C)nc2sc(C(=O)Nc3ccc(C(C)=O)cc3)c(N)c2c1-c1ccc(OC)cc1	-90*
NC(=O)c1c(NC(=O)c2ccccc2)sc2c1CCC2	-122*
CC(=O)c1ccc(Nc2nc(-c3cccnc3)cs2)cc1	-130*
Cc1ccc(CNC(=O)NC2CCCCC2)cc1	-92*
CN(C)c1ccc(/C=N/NC(=O)c2ccccc2Cl)cc1	-125*
COc1ccc(N(C)C2=NS(=O)(=O)c3ccccc32)cc1	-70*
COC(=O)c1ccc(COc2ccccc2/C=N/NS(=O)(=O)c2ccc(C)cc2)cc1	-69*
C/C(=N\Nc1nc(-c2ccc(C)cc2C)cs1)c1cc2ccccc2oc1=O	-72*
Cc1ccc(N/C=C(/C#N)c2ccsc2)cc1C	-172*
COc1ccccc1CC(=O)Nc1cc2oc3ccccc3c2cc1OC	-129*
O=C(Nc1ccc(C(=O)Oc2ccccc2)c(O)c1)c1ccccc1	-66*
Cc1cccc(C(=O)Nc2ccc3c(c2)ncn3C)c1	-112*
COc1ccccc1-c1noc(-c2cccnc2)n1	-112*
N#Cc1ccc(/C=C(\C(=O)C(=O)O)c2ccc3ccccc3n2)cc1	-76*
CC(=O)c1c(C)[nH]c(C(=O)OCc2cccc(C)c2)c1C	-90*
CCOc1ccc2nc(NC(=O)C3(C)CC3(Br)Br)sc2c1 (stereo not drawn)	-128*
CCCCCOc1ccc(/C=C/c2c([N+](=O)[O-])c(=O)n(C)c(=O)n2C)cc1	-175*
O=C(NCCc1ccccc1F)c1cccc2cccnc12	-147*
COc1ccc(Nc2nc(N)nc(CSC(=S)N3CCCCC3)n2)cc1	-62*
Cc1ccccc1OCc1nc2ccccc2c(=O)n1N	-113*
C=CCNC(=O)c1cc2c(=O)n3ccccc3nc2s1	-218*
CCOC(=O)c1ccc(NC(=O)c2nn(CC)cc2Br)cc1	-94*
SMILES	aSyn UTR act
CCN1C(=O)/C(=C2/C=Cc3ccccc3N2C)OC1=S	-200*
O=C(Nc1ccccc1)c1ccc(-c2ccccc2)s1	-215*
O=C(COc1ccc(Cl)cc1Cl)c1ccc[nH]1	-94*
Cc1ccc(NC(=O)c2ccc(OC(=O)COc3cccc(Cl)c3)cc2)cc1	-130*
c1ccc(CSc2ncn(-c3ccccc3)n2)cc1	-138*
COc1ccc(-c2cc3ncnc(Cl)c3s2)cc1	-69*
COc1ccc(/C(N)=N/OC(=O)CCC2CCCC2)cc1	-71*
O=C(CC1COc2ccccc2O1)NC1CCCCC1 (stereo not drawn)	-67*
CN(C)/N=C/C=C1\CCC/C(=C/c2cccs2)C1=O	-173*
CCOC(=O)c1c(C)n(-c2ccc(C)cc2)c2ccc(OCC(O)CNCC3CCCO3)cc12 (stereo not drawn)	75
CN=C1S/C(=C\c2ccc(N3CCOCC3)c(F)c2)C(=O)N1C	-76*
COc1cc(/C=N/Nc2ccc(C(=O)O)cc2)cc(OC)c1OC	-148*
